# Where “and” joins values, the source holds several entries; their conditions need not be identical. Equal entries are not always repeated. Inconclusive results are not listed. A structure can be active in one record and inactive in another. Calls of active or inactive are those of the source. Unless noted, the call rests on the fitted dose curve; in most records, active means well fitted curve in the direction sought with a large enough effect; inconclusive means small, poorly fitted or top-dose-only effect, or another doubt; inactive means no such curve, though single readings can be large; an effect the other way counts as inactive or inconclusive.
# Tests used:
# [1] = tested on: Zika virus NS2B-NS3 protease; assay: Primary screen GU AMC qHTS for Zika virus inhibitors (AID 1347154);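 further: 0% = no-inhibitor control and -100% = no-enzyme control; nearly all actives have a fitted effect of over 70% in size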
# Outline: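 Unlinked Zika NS2B hydrophilic domain–NS3 protease complex at 25 nM in 10 mM Tris-HCl pH 8.0, 0.01% Tween 20, with an AMC peptide substrate. Fluorescence change (340/450 nm) over 15 min at room temperature, normalized to controls, fitted to 4-parameter Hill.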
# [2] = Counterscreen qHTS for small molecule stabilizers of the endoplasmic reticulum resident proteome: GLuc-NoTag assay (AID 1508627); further: potency means the concentration at half of the fitted maximal effect
# Outline: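 Counterscreen line: SH-SY5Y-GLuc-NoTag. Seed, 5 h; compound, 19 h; thapsigargin 100 nM, 4 h; 37C/5% CO2. Readout: secreted GLuc luminescence, coelenterazine 0.07x final, no lysis.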
# [3] = Confirmatory qHTS for small molecule stabilizers of the endoplasmic reticulum resident proteome: Secreted ER Calcium Modulated Protein (SERCaMP) assay (AID 1508628); further: nearly all actives have a fitted effect of over 40% in size; further: potency means the concentration at half of the fitted maximal effect
# Outline: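 Reporter secretion upon ER calcium depletion (100 nM thapsigargin, 4 h, 37C) is measured as medium luminescence with coelenterazine, after 16 h compound pretreatment of SH-SY5Y-GLuc-SERCaMP cells; primary at three concentrations up to 38.3 uM, follow-up at 11 (up to 76.6 uM).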
# [4] = target: Cytochrome P450 1A2 (Homo sapiens) (UniProt P05177); assay: p450-cyp1a2 (AID 410; calls by dose curve; further: potency means the concentration at half of the fitted maximal effect)
# Sequence of Cytochrome P450 1A2 (Homo sapiens) (P05177 whole entry, looked up): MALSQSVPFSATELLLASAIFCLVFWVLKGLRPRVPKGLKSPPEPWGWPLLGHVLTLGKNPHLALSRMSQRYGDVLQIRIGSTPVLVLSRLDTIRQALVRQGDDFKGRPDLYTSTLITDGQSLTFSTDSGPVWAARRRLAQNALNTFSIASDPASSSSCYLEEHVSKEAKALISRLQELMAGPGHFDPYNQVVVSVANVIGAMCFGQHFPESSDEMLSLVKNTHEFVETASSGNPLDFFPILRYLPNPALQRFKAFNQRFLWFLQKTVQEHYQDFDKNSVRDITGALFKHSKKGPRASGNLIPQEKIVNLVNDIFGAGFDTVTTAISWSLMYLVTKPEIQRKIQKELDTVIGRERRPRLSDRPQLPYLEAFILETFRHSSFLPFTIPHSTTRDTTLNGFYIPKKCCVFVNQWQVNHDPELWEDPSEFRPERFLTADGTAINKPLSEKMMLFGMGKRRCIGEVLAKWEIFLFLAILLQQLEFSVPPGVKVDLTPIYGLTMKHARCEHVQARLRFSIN
# Outline: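 O-Demethylation of luciferin 6' methyl ether by human CYP1A2 is monitored as luciferase luminescence. Substrate sits at Km (100uM); enzyme is 20nM. Values are scaled to 57 uM furafylline as maximal inhibition.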
# [5] = target: Glucocorticoid receptor (Homo sapiens) (UniProt P04150); assay: GR-GFP Redistribution (AID 450;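 active means compounds whose dose series gives a full or clear partial fitted curve of increased nuclear translocation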; further: potency means the concentration at half of the fitted maximal effect); conditions: U2OS GR-GFP nuclear translocation, laser cytometry, 2 h
# Sequence of Glucocorticoid receptor (Homo sapiens) (P04150 whole entry, looked up, the tested form may be a part): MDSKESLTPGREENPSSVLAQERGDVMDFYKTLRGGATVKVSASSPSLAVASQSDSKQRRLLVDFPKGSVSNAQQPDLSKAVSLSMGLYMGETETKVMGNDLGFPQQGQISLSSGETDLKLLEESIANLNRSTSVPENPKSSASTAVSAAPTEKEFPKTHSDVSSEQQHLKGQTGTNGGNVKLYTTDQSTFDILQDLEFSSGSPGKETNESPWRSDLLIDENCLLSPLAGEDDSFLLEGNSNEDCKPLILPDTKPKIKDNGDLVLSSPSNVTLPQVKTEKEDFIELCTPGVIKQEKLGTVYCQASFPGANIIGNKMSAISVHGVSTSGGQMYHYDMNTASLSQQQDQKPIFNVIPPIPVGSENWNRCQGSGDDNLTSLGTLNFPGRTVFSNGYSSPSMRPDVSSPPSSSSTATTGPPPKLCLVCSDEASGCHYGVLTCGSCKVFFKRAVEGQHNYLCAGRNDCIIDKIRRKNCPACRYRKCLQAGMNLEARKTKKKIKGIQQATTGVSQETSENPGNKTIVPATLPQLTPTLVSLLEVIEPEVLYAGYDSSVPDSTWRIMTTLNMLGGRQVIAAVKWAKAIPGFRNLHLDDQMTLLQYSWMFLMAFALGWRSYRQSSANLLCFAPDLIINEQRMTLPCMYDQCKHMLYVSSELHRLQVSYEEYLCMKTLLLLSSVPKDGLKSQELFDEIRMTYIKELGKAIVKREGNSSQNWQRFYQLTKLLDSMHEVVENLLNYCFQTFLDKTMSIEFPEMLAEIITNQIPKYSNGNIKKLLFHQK
# [6] = target: Glucocorticoid receptor (Homo sapiens) (UniProt P04150); assay: GR-EFC Redistribution (AID 451; calls by dose curve; further: potency means the concentration at half of the fitted maximal effect); conditions: CHO-K1 GR-EFC translocation, beta-gal luminescence, 2 h
# Outline: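 CHO-K1 cells expressing nuclear EA and GR-ED fragments of b-gal; compounds titrated up to 46 uM final, 2 h at 37 C. GR nuclear translocation read as complemented b-gal luminescence after 1 h RT detection.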
# [7] = target: Mitogen-activated protein kinase 10 (Mus musculus) (UniProt Q61831); assay: JNK3 AlphaScreen Assay (AID 530; active means well fitted curve in either direction with a large enough effect, not every such curve was filed as active;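 further: kinase came from lysate of stimulated human HepG2 cells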; further: potency means the concentration at half of the fitted maximal effect)
# Outline: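 Activity was read by AlphaScreen after JNK3-containing HepG2 lysate (cytokine pre-activated) phosphorylated biotinylated GST-cJun with 10 uM ATP at room temperature. Phospho-Ser73 cJun antibody with Protein-A acceptor beads provided detection.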
# [8] = target: Cytochrome P450 3A4 (Homo sapiens) (UniProt P08684); assay: qHTS Assay for Activators of Cytochrome P450 3A4 (AID 885); further: nearly all actives have a fitted effect of over 65% in size
# Sequence of Cytochrome P450 3A4 (Homo sapiens) (P08684 whole entry, looked up): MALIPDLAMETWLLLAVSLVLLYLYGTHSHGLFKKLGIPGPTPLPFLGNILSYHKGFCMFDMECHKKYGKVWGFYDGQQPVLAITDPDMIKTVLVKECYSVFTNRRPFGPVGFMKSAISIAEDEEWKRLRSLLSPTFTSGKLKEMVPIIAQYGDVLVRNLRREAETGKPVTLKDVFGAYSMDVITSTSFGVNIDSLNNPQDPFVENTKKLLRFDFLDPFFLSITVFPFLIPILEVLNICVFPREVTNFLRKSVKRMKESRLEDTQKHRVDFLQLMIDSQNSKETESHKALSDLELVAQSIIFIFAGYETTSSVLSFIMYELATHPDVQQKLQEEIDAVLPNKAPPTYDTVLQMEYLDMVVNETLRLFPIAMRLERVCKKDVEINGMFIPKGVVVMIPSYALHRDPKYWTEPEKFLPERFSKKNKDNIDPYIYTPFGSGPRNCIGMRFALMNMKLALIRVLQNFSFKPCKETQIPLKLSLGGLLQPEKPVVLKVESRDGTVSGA
# Outline: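 Luminescent readout of luciferin formed from 25 uM Luciferin-PPXE (KM level) by 20 nM CYP3A4 in 200 mM KPO4, with 60 min NADPH-driven reaction at room temperature after 10 min compound exposure. Ketoconazole (57 uM) defined 100% inhibition.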
# [9] = target: Cytochrome P450 2C19 (Homo sapiens) (UniProt P33261); assay: qHTS Assay for Inhibitors and Substrates of Cytochrome P450 2C19 (AID 899); further: potency means the concentration at half of the fitted maximal effect; nearly all actives have a fitted effect of over 60% in size
# Sequence of Cytochrome P450 2C19 (Homo sapiens) (P33261 whole entry, looked up): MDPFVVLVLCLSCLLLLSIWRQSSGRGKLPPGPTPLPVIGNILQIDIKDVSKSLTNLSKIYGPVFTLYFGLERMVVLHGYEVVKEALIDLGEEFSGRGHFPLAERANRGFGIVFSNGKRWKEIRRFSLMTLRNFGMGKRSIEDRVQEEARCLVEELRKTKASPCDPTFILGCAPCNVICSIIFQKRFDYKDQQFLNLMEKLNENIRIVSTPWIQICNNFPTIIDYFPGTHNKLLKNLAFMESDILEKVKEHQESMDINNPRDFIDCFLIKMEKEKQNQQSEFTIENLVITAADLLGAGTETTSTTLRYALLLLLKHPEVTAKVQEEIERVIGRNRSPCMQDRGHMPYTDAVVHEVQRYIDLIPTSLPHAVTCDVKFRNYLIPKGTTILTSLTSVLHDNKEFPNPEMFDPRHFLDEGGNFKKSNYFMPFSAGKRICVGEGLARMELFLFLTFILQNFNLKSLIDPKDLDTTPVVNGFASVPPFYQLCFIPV
# Outline: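 Signal comes from luciferase acting on luciferin released by CYP2C19-mediated hydroxylation of Luciferin-H EGE, 10uM (KM). Assay mix: 5nM enzyme, 50mM KPO4; 60 min at 37C with NADPH regeneration. Data normalized against 57uM ketoconazole.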
# [10] = target: Ubiquitin carboxyl-terminal hydrolase 1 (Homo sapiens) (UniProt O94782); assay: Inhibitors of USP1/UAF1: Pilot qHTS (AID 504865);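 further: rhodamine fluorescence freed from ubiquitin-rhodamine substrate followed over time; top concentration of the series differs between compounds; on the % scale 0 is the no-effect control and ±100 the full control effect; nearly all actives have a fitted effect of over 35% in size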
# Outline: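 Enzyme-free wells gave the negative control, while test wells held 1nM USP1/UAF1 preincubated with compound for 15 min at room temperature. Ub-Rho at 150nM final started the reaction, and fluorescence at 480/540 nm was recorded kinetically.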
# [11] = target: DNA dC->dU-editing enzyme APOBEC-3G (Homo sapiens) (UniProt Q9HC16); assay: qHTS for inhibitors of Vif-A3G interactions: Validation (AID 588379); further: potency means the concentration at half of the fitted maximal effect
# Sequence of DNA dC->dU-editing enzyme APOBEC-3G (Homo sapiens) (Q9HC16 whole entry, looked up): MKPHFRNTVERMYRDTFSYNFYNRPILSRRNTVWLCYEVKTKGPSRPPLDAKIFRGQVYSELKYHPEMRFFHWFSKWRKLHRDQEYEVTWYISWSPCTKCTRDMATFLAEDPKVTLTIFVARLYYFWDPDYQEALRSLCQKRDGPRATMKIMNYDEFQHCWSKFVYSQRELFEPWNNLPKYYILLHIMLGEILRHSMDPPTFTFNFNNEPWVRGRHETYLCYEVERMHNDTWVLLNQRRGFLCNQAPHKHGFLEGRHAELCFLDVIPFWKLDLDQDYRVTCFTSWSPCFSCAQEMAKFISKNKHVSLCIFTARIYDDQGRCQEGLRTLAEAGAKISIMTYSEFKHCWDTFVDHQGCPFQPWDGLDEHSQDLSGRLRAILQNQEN
# Outline: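 Yellow fluorescence (Ex 488, Em 500-530) of Vif-coexpressing HeLa A3G-eYFP cells, scanned by Acumen cytometer, reports blocked A3G degradation. Cells plated at 700/well overnight at 37 deg C before compound addition, then a further overnight compound incubation at 37 deg C.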
# [12] = Cell Viability qHTS for small molecule stabilizers of the endoplasmic reticulum resident proteome (AID 1508629); conditions: cell viability counter-screen, 100 nM thapsigargin for final 4 h;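 further: compound exposure about 46 h in total before the viability read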; further: potency means the concentration at half of the fitted maximal effect;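 on max response: human SH-SY5Y neuroblastoma cells carrying the GLuc-SERCaMP reporter; on the % scale 0 is the no-effect control and ±100 the full control effect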
# [13] = Primary qHTS for small molecule stabilizers of the endoplasmic reticulum resident proteome: Secreted ER Calcium Modulated Protein (SERCaMP) assay (AID 1508630); further: potency means the concentration at half of the fitted maximal effect
# Outline: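 The SH-SY5Y reporter protocol was run at 3 concentrations up to 38.3 uM (primary) or 11 concentrations (follow-up): 16 h compound, 100 nM thapsigargin for 4 h, then extracellular luciferase luminescence.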
# [14] = target: 3',5'-cyclic-AMP phosphodiesterase 4B (Homo sapiens) (UniProt Q07343); assay: qHTS Assay for Inhibitors of PDE-IV (AID 607; active means well fitted activation curve with a large enough effect in the main read-out, with a control signal flat, not every such curve was filed as active; further: % of control where 0% means no effect)
# Sequence of 3',5'-cyclic-AMP phosphodiesterase 4B (Homo sapiens) (Q07343 whole entry, looked up): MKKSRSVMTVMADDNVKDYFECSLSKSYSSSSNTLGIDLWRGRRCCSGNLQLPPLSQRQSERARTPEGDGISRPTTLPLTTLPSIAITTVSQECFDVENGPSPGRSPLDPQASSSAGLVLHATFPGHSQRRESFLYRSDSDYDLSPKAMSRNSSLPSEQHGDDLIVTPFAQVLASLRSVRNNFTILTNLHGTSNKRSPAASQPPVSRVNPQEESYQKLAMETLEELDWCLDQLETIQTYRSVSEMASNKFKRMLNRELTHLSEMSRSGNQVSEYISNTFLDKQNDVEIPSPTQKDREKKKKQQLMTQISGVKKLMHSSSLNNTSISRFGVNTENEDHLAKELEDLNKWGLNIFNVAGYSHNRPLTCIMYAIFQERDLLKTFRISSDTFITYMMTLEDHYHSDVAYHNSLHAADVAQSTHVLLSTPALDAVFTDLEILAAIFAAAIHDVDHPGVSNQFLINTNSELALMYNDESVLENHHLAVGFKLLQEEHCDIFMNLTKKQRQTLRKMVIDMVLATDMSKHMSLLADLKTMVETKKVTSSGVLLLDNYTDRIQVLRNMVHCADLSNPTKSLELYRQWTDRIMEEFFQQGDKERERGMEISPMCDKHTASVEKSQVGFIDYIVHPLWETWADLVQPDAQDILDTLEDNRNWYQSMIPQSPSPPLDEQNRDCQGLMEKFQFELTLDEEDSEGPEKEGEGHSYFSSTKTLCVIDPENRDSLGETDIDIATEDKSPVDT
# Outline: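 Cell-based read-out of cAMP via a modified cyclic nucleotide-gated channel and membrane potential dye (535/590 nm) in HEK293 cells expressing PDE4 endogenously. Compounds tested up to 22.9 uM final; 100 uM RO 20-1724 reference.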
# [15] = target: Guanine nucleotide-binding protein G(i) subunit alpha-1 (Homo sapiens) (UniProt P63096); assay: qHTS Assay for Inhibitors of RGS12 GoLoco Motif Activity (Green Fluorophore) (AID 879);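 further: 0% = labeled peptide with Gαi1 and full inhibition = labeled peptide alone without protein; negative values mean loss of peptide binding seen as reduced polarization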
# Outline: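 A drop in FITC polarization marked displacement of the FITC-tagged RGS12 GoLoco peptide (10 nM) from Gαi1 (50 nM). Compounds were incubated 10 min at room temperature in Tris pH 7.5 buffer containing 150 mM NaCl, 0.1 mM GDP and 0.05% NP40; unlabeled peptide titration served as control.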
# [16] = target: Cytochrome P450 2C9 (Homo sapiens) (UniProt P11712); assay: qHTS Assay for Inhibitors and Substrates of Cytochrome P450 2C9 (AID 883); further: potency means the concentration at half of the fitted maximal effect; nearly all actives have a fitted effect of over 60% in size
# Sequence of Cytochrome P450 2C9 (Homo sapiens) (P11712 whole entry, looked up): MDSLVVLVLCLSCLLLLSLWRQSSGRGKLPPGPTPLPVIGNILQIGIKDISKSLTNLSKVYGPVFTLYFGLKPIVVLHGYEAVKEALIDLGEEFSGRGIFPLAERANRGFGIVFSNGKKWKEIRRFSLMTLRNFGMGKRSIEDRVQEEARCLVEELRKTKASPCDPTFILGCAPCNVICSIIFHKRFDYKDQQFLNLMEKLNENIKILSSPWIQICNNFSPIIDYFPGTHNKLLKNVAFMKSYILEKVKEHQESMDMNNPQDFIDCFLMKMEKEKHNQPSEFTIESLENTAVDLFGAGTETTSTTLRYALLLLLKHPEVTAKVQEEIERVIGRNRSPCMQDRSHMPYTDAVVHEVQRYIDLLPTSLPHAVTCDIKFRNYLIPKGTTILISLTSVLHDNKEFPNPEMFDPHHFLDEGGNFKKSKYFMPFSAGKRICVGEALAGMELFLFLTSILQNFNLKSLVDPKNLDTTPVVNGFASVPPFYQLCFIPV
# Outline: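 Signal: luciferase luminescence reporting luciferin produced by CYP2C9. Conditions: 10nM enzyme, Luciferin-H 100uM at KM, 25mM KPO4, 37C, 60 min NADPH-driven reaction. Reference: 57uM sulphaphenazole as 100% inhibition.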
# [17] = qHTS Assay for Identification of Small Molecule Agonists for Thrombopoietin (TPO) Signaling Pathway (AID 917); further: potency means the concentration at half of the fitted maximal effect
# Outline: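 Human TPO receptor–transfected Ba/F3 cells (murine, IL-3-dependent) in IL-3-deficient medium; compounds plus TPO at EC50, 26 pM final; 24 hrs, 37 C; GpIIb-luciferase luminescence after 10 min RT detection.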
# [18] = target: Muscarinic acetylcholine receptor M1 (Rattus norvegicus) (UniProt P08482); assay: qHTS Assay for Antagonists of Acetylcholine Muscarinic M1 Receptor: Measurement of IP-One Response (AID 944); further: potency means the concentration at half of the fitted maximal effect; nearly all actives have a fitted effect of over 75% in size
# Outline: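 Antagonist mode with rat M1 receptor transfected into CHO cells. Compound is added first for 10 min, carbachol at its EC80 follows for 30 min, and lysis reagents then allow TR-FRET detection of accumulated IP1.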
# [19] = target: Pyruvate kinase (Leishmania mexicana) (UniProt Q27686); assay: qHTS Validation Assay for Inhibitors of Leishmania Mexicana Pyruvate Kinase (AID 945); further: potency means the concentration at half of the fitted maximal effect
# Sequence of Pyruvate kinase (Leishmania mexicana) (Q27686 2-499 E452W): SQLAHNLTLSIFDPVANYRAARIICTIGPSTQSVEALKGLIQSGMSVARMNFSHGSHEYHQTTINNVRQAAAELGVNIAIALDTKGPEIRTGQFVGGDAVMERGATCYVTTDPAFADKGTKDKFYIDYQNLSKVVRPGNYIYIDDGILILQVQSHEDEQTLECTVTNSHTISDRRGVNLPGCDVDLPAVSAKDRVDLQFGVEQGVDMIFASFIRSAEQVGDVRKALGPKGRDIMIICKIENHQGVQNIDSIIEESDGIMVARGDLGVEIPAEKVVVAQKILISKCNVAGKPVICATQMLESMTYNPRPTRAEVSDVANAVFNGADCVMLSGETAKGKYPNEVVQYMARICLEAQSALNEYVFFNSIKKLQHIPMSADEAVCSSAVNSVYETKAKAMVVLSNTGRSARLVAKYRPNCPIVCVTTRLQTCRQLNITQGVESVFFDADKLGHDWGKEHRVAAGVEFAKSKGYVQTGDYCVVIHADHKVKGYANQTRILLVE
# Outline: (§1)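 qHTS eight-point titrations against 0.2 nM LmPYK (E451W) in imidazole buffer pH 7.2 with 0.5 mM PEP, 0.1 mM ADP; 1 h, room temperature. Readout: PKLight luminescence, normalized to neutral DMSO wells.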
# [20] = target: Pyruvate kinase PKM (Homo sapiens) (UniProt P14618); assay: qHTS Assay for Activators of Human Muscle Pyruvate Kinase (AID 954; active means well fitted curve in the direction sought with a large enough effect, not every such curve was filed as active;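 further: 0% = uninhibited enzyme and -100% = no enzyme or full thiadiazolimine inhibition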)
# Sequence of Pyruvate kinase PKM (Homo sapiens) (P14618 whole entry, looked up): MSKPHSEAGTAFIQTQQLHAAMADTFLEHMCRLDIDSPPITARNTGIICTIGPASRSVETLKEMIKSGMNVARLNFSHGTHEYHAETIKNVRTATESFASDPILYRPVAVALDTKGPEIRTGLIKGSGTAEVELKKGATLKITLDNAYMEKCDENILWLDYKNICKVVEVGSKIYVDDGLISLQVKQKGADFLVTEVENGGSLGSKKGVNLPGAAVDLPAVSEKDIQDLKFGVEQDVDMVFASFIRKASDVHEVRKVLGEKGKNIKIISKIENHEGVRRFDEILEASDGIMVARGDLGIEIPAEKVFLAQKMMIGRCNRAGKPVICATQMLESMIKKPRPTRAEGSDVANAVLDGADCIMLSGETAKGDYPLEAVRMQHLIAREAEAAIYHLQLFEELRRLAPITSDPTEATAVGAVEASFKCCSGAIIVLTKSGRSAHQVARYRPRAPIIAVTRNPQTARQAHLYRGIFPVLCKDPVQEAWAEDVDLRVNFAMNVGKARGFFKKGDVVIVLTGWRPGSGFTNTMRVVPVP
# Outline: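 ATP production by PKM2 detected via luciferase luminescence after 1 h room-temperature reaction (0.1 nM enzyme, PEP at Km 0.5 mM, ADP 0.1 mM, pH 7.2 imidazole buffer). Inhibition scaled to no-enzyme control; activation referenced to 0.3 nM enzyme wells.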
# [21] = target: Pyruvate kinase PKM (Homo sapiens) (UniProt P14618); assay: qHTS Assay for Inhibitors of Human Muscle Pyruvate Kinase (AID 958); conditions: purified human PKM enzyme activity
# Outline: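 Human PKM2 activity is measured as ATP generation, detected by luciferase-coupled luminescence. The enzyme (0.1 nM) acts on 0.5 mM PEP and 0.1 mM ADP for 1 h at ambient temperature; data are normalized to uninhibited and full-inhibition wells.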
# [22] = target: Pyruvate kinase (Leishmania mexicana) (UniProt Q27686); assay: qHTS Validation Assay for Activators of Leishmania Mexicana Pyruvate Kinase (AID 959)
# Outline: as §1
# [23] = target: Alpha-galactosidase A (Homo sapiens) (UniProt P06280); assay: Counterscreen for Glucocerebrosidase Inhibitors: qHTS Assay for Human alpha-Galactosidase at pH 4.5 (AID 992); further: 0% is about no effect
# Outline: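 Fluorogenic 1536-well qHTS at pH 4.5 (citrate, Tween-20): 2 nM enzyme, 80 uM 4-MU-alpha-galactoside, 20 min room temperature, NaOH/glycine stop. Titration 0.7 nM to 77 uM, data normalized to no-enzyme and full-activity controls, Hill-fitted AC50.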
# [24] = target: alpha-glucosidase (Oryza sativa, rice) (UniProt Q653V4); assay: Counterscreen for Glucocerebrosidase Inhibitors: qHTS Assay for Rice alpha-Glucosidase at pH 5.0 (AID 997);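 further: 0% = full activity with enzyme and -100% = basal without enzyme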
# Outline: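 Endpoint fluorogenic assay at pH 5.0: compounds (0.7 nM to 77 uM) titrated against 4 nM rice enzyme and 400 uM 4-MU-alpha-glucoside for 20 min at room temperature; NaOH/glycine stop, read ex 365/em 440 nm, Hill-fitted AC50.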
compound,measurement,setting,value
COc1ccc(C2Sc3ccccc3N(CCN(C)C)C(=O)[C@@H]2OC(C)=O)cc1 (stereo partly specified),Potency,[1],inactive
same,Potency,[2],inactive
same,Potency,[3],31.6 µM (active) and inactive
NC(=NC1C2CC3CC(C2)CC1C3)Nc1ccc(I)cc1 (stereo unspecified),Potency,[4],39.8 µM (active)
same,Potency,[5],> 46 µM (inactive)
same,Potency,[6],> 46 µM (inactive)
same,Potency,[7],inactive
same,Potency,[8],inactive
same,Potency,[9],5.01 µM (active)
same,Potency,[10],inactive
same,Potency,[11],inactive
same,Potency,[1],inactive
same,Potency,[2],31.6 µM (active)
same,Potency,[3],inactive
same,Potency,[12],12.6 µM (active)
same,Potency,[13],inactive and 4.47 µM (active)
CN(C)c1ccc(/C=C2/C(=O)Nc3ccccc32)cc1,Potency,[5],> 46 µM (inactive)
same,Potency,[6],> 46 µM (inactive)
same,Potency,[7],5.01 µM (active)
same,Potency,[14],inactive
same,outcome,[15],inactive
same,Potency,[16],5.01 µM (active)
same,Potency,[8],inactive
same,Potency,[9],20 µM (active)
same,Potency,[17],0.0631 µM (active)
same,Potency,[18],14.1 µM (active)
same,Potency,[19],3.16 µM (active)
same,outcome,[20],inactive
same,Potency,[21],3.16 µM (active)
same,Potency,[22],inactive
same,outcome,[23],inactive
same,outcome,[24],inactive
same,Potency,[11],26.6 µM (active)
same,Potency,[1],inactive
same,Potency,[2],35.5 µM (active)
same,max response,[12],8.84% (inactive)

# From PubChem BioAssay (NCATS)
